Data published in PubChem BioAssay AID602252 (Broad Institute, 2012).
Screen size: about 300,000 compounds; about 2,700 (0.9%) were called active. The sample as a whole holds a higher share of actives than the screen did. Values without a mark were called inactive.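 Rule for the calls: active = mean inhibition of at least 30% with at least half of replicates also reaching 30%; inconclusive = no clear call, values can overlap the other calls; inactive = the rest.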

These compounds were tested against Golgi-associated PDZ and coiled-coil motif-containing protein (Homo sapiens) (UniProt Q9HD26) (assay: untagged CAL PDZ binding inhibitors, primary screen, biochemical, fluorescence polarization, HTS (AID 602252;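 note: 0% = DMSO neutral control and 100% = excess unlabeled competitor peptide PRC23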)). Conditions: purified CAL PDZ, TMR-peptide fluorescence polarization, 1 h; at 24.9 µM; stronger effect = higher value.
With O=C(Nc1ccc(F)cc1)C(=O)c1cn(CC(=O)N2CCOCC2)c2ccccc12 the inhibition was 45.3% (active).
O=S(=O)(Nc1ccc2ccccc2c1)N1CCCCC1 was tested, and the inhibition was -5.99%.
Work on COc1ccccc1-c1sc2ccccc2c1C#CC1(O)CCCCC1 yielded an inhibition of 0.068%.
Work on O=C(Nc1ccc(NC(=O)c2ccccc2F)cc1)c1ccccc1F yielded an inhibition of 4.51%.
Compound O=C1C(Cl)=C(Oc2ccccc2)C(=O)c2ccccc21 has an inhibition of 6.75%.
Cc1c([N+](=O)[O-])c(N)nn1C was tested, and the inhibition was 46.7% (active).
For CN(C(=O)c1ccno1)c1nnc(-c2cccnc2)s1, the inhibition was 79.5% (active).
Work on O=c1ccnc(Nc2ccc(Cl)cc2)[nH]1 yielded an inhibition of -6.21%.
In the case of O=[N+]([O-])c1cc2ccccc2nc1-c1ccccc1, the inhibition is reported as 3.37%.
CCOC(=O)c1nnn(-c2nc(OC)nc(N(C)C)n2)c1-c1ccccc1 showed an inhibition of 14.6%.
In the case of CC(=O)Nc1ccc(S(=O)(=O)NCC(=O)OCC(=O)c2ccc[nH]2)cc1, the inhibition is reported as -5.59%.
CC1Cc2ccccc2N1S(=O)(=O)c1cccc(C(=O)NCC(c2ccco2)N2CCCC2)c1 (stereo not drawn) gave an inhibition of 1.18%.
With C=CCC[C@H](Cc1ccc(F)cc1)C(=O)OC[C@@H](NC(=O)[C@@H](CC=C)CC(=O)N[C@H](CO)Cc1ccccc1)C(C)(C)C the inhibition was 40.2% (active).
In the case of O=[N+]([O-])c1ccc(N/N=C/c2ccccc2)cc1, the inhibition is reported as 4.6%.
With COc1ccc(NC(=O)C(C)N2c3cccc4cccc(c34)S2(=O)=O)c(OC)c1 (stereo not drawn) the inhibition was 62.5% (active).
CC(C)C[C@H]1CN([C@@H](CC(C)C)CN2CCC[C@@H]2CN2C(=O)C(=O)NC[C@@H]2Cc2ccccc2)C(=O)C(=O)N1CCc1ccccc1 gave an inhibition of -2.72%.
With COc1cccc(/C=C2/SC(=S)N(CC(=O)NC3C=CS(=O)(=O)C3)C2=O)c1 (stereo not drawn) the inhibition was -6.25%.
For CCCCc1nnc(NC(=O)CS(=O)(=O)Cc2ccccc2)s1, the inhibition was 30.2% (active).
For C=CCOc1ccc(/C=C2/C(=O)ON=C2C)cc1OCC, the inhibition was -3%.
With O=C(NCc1nnc(SCC(=O)N2CCCCCC2)o1)c1ccc(F)cc1 the inhibition was -2.96%.
O=C1c2ccccc2C(=O)C1C(=O)C1CC1 gave an inhibition of -5.16%.
COc1ccc(S(=O)(=O)N2CCc3ccccc32)cc1C(=O)Nc1cc(S(C)(=O)=O)ccc1Cl showed an inhibition of -5.31%.
With O=C(O)c1ccc(S(=O)(=O)N2CCOCC2)o1 the inhibition was 32.5% (active).
With COc1cc(OC)cc(-c2c(C#Cc3ccsc3)c3cc(-c4ccc(OC)cc4F)ccc3n2C)c1 the inhibition was 2.79%.
With Cc1cnc(NC(=O)c2ccccn2)s1 the inhibition was 54.3% (active).
CCCCN1CC(CO)Oc2cccc(F)c2S1(=O)=O (stereo not drawn) was tested, and the inhibition was -3.69%.
In the case of COc1cc(/C=N/N2CCN(c3ccccc3)CC2)ccc1OC(C)=O, the inhibition is reported as 4.07%.
In the case of COc1cccc(CC(=NO)c2cccc(OC)c2)c1, the inhibition is reported as -7.29%.
With O=C(Nc1nnc(SCc2c(Cl)cccc2Cl)s1)c1cccc([N+](=O)[O-])c1 the inhibition was 76.9% (active).
For Cc1noc(NS(=O)(=O)c2ccc(NC(=O)C34CCC(CC3)C4)cc2)c1C, the inhibition was -5.91%.
For CN(c1ccccc1)S(=O)(=O)c1ccc(C(=O)N2CCN(c3ccccc3Cl)CC2)cc1, the inhibition was -2.37%.
CCOC(=O)CSc1nnc(NC(=O)c2cccc(S(=O)(=O)N3CCCCC3)c2)s1 gave an inhibition of -0.488%.
For O=C(C[C@H]1C[C@H](C(=O)N2CCOCC2)[C@@]2(CCC3CCCC3)c3[nH]c4ccc(Cl)cc4c3CCN2C1=O)NCc1ccco1, the inhibition was 4.95%.
In the case of Cc1cc(O)ccc1-c1cnc2ccccc2n1, the inhibition is reported as -0.904%.
Work on O=C(OCC(=O)N1CCN(c2ccccc2)CC1)c1ccc([N+](=O)[O-])s1 yielded an inhibition of 4.92%.
With COC1=CC(=O)OC(c2ccc(OC)cc2)C1 (stereo not drawn) the inhibition was 45% (active).
Compound Cn1cncc1C#Cc1c(-c2ccsc2)sc2ccccc12 has an inhibition of -4.14%.
CC(C)(C)Nc1c(N)c(=O)oc2ccccc12 gave an inhibition of 3.5%.
For CCCCCCCCNS(=O)(=O)CCNC1CCCCC1, the inhibition was 0.068%.
Compound O=C(CC1Sc2ccccc2NC1=O)NNc1ccc(Cl)c(Cl)c1 (stereo not drawn) has an inhibition of -5.96%.
O=C(NCc1ccccc1)c1cccc(NC(=O)C2CCCCC2)c1 showed an inhibition of -1.61%.
For CC1(C)CC(N2CCN(C(c3ccccc3)c3ccccc3)CC2)=CC(=[N+]2CCCCC2)C1, the inhibition was 46.7% (active).
In the case of Cc1oc2nc(SCC(=O)NCc3cccnc3)nc(N)c2c1C, the inhibition is reported as -4.94%.
COc1ccccc1C(=O)Nc1ccc(C)c(S(=O)(=O)N2CCCCC2)c1 showed an inhibition of -7.43%.
Compound O=C(N[C@@H]1C/C=C\C[C@@H](CC(=O)N(CCO)Cc2ccccc2)C(=O)N[C@H](Cc2ccccc2)COC1=O)OCC1c2ccccc2-c2ccccc21 has an inhibition of 14.1%.
COC1C(CO)OC(n2cnc3c(=S)nc(N)[nH]c32)C1O (stereo not drawn) was tested, and the inhibition was -4.66%.
With O=c1[nH]c2ccc(S(=O)(=O)N3CCCC3)cc2[nH]1 the inhibition was -3.37%.
CCCCCC1CC(COc2ccccc2)OC1=O (stereo not drawn) showed an inhibition of 8.53%.
CN(C)CCNC(=O)c1ccc(Cl)c2cc3ccccc3nc12 showed an inhibition of -3.6%.
O=C(c1cc(S(=O)(=O)N2CCOCC2)ccc1Cl)N1CCOCC1 was tested, and the inhibition was -1.76%.
CCOC(=O)c1ccc(NC(=S)Nc2cc(C)cc(C)n2)cc1 was tested, and the inhibition was -17%.
Cc1cc(C(=O)COc2ccc(Br)cc2F)c(C)n1C1CC1 was tested, and the inhibition was -6.1%.
Work on Cc1ccc(C(=O)NCCNC(=O)c2ccccc2)cc1 yielded an inhibition of 10.7%.
